These results are taken from PubChem BioAssay AID1634 (National Center for Advancing Translational Sciences (NCATS), 2009).

Molecules are shown by their SMILES. Hit rate of the full screen: of about 260,000 compounds, about 150 (0.058%) were called active. The call rests on the fitted dose curve; in most records, active means well fitted inhibition curve with a large enough effect; inconclusive means small, poorly fitted or top-dose-only effect; inactive means no such curve, though single readings can be large or run the other way. The entries come from a sample that favours actives as a whole. Entries that show only a call come without a potency.

In this experiment the target is Pyruvate kinase PKM (Homo sapiens) (UniProt P14618). Put plainly: qHTS Assay for Inhibitors of Human Muscle isoform 2 Pyruvate Kinase. Further: nearly all actives have a fitted effect of over 60% in size. Particulars: purified PKM2, ATP generation, Kinase-Glo luminescence; series mostly up to 57.5 µM. As for the experimental part: NIH Chemical Genomics Center [NCGC] Matthew G. Vander Heiden, M.D., Ph.D. [Harvard Medical School, 77 Avenue Louis Pasteur, Boston, MA 02115] […] ATP generation was detected in a coupled reaction by luciferase-mediated luminescence, an ATP-dependent process. […] The enzyme was assayed at an intermediate level of activity to screen for both inhibitors and activators.
Chain of Pyruvate kinase PKM (Homo sapiens) (P14618 whole entry, looked up, canonical isoform): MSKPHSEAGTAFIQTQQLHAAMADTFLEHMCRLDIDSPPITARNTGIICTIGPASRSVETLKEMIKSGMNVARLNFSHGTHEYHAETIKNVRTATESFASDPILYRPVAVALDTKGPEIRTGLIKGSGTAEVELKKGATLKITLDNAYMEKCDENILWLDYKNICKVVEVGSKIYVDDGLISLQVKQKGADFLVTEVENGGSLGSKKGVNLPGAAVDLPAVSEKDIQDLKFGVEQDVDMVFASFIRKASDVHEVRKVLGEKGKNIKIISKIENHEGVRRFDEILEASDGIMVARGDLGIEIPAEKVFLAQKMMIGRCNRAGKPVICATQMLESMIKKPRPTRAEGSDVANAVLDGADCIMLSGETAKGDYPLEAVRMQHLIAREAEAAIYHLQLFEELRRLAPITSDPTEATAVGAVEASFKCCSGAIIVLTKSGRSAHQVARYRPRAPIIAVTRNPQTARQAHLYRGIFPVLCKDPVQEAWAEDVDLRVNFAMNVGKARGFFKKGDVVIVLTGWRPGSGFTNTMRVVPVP
NCGC Assay Protocol Summary: Three uL of substrate mix (at r.t.) in assay buffer (50 mM Imidazole pH7.2, 50 mM KCl, 7 mM MgCl2, 0.01% Tween 20, 0.05% BSA) was dispensed into white solid bottom 1,536 well microtiter plates so that the final concentrations of substrates in the assay were 0.1 mM ADP and 0.5 mM PEP. 23 nL of compound were delivered by a pin tool and 1 uL of enzyme mix in assay buffer (4 degree Celsius) was added. Plates were incubated at room temperature for 1 hour. Two uL of detection mix (Kinase-Glo, Promega; at 4 degree Celsius protected from light) was added and luminescence read by a ViewLux (Perkin Elmer) at 5 second exposure/plate. Data were normalized to the uninhibited and AC100 inhibition (no enzyme). To monitor activation, the first column contained a titration of the activator, NCGC00031955-01 (16-point 1:2 dilutions in duplicate starting at 57 uM) and the first 16 rows of column 4 contained 57 uM of NCGC00031955-01.
(qHTS replaces the single test concentration by a dilution series.)
Regarding `Cc1cc(-c2ccc(/C=N/n3cnnc3)o2)c([N+](=O)[O-])cc1C`, the Potency entry was “inactive”.
For `Cc1ccc(S(=O)(=O)N2CCN(Cc3cccc(C)c3O)CC2)cc1`, the Potency result is “inactive”.
Turning to `Cc1cccc(CSc2nc3c(c(=O)n2C)SCC3)c1`, the Potency result is “inactive”.
Under `CN(C)c1nc(N)nc(CSc2nnnn2-c2cccc3ccccc23)n1` stands “inactive”; under `Cn1c(SCC(=O)N/N=C/c2ccc(O)c(O)c2)nc2ccccc21`, “inactive”.
As to `CCn1c(SCC(=O)N/N=C/C=C/c2ccccc2[N+](=O)[O-])nnc1-c1ccccc1`, the Potency result is “inactive”.
As for `O=C(Nc1ccc(Br)c2cccnc12)c1ccc(Cn2cc([N+](=O)[O-])cn2)o1`, the Potency entry was “inactive”.
Take `Cc1ccccc1-n1nc(C)c2c1N=C1C(Cl)=CC(Cl)=CN1C2c1ccc(C(=O)O)cc1` (configuration not stated): the Potency entry is “inactive”.
With `COc1ccc(CS(=O)/C(Cl)=C(/Cl)C(=O)Nc2ccc(OC)nc2)cc1` (configuration not stated), the Potency entry is “inactive”.
For the molecule `C=CC(=O)c1ccc2ccccc2c1`, the Potency result was “inactive”.
`COCc1cc(=O)[nH]c(SC)n1`: the Potency entry was “inactive”.
Under `Fc1ccccc1CNC(=S)Nc1ccc(Cl)cc1` stands “inactive”; under `O=c1cc(CO)oc(C(Nc2cccc([N+](=O)[O-])c2)c2ccccn2)c1O` (configuration not stated), “inactive”; under `Cc1cnc(C(=O)N2CCCC(C(=O)c3ccc(C(F)(F)F)cc3)C2)cn1` (configuration not stated), “inactive”.
The same measure for `O=C(Cn1c(COc2ccccc2)nc2ccccc21)Nc1cc(Cl)c(Cl)cc1Cl`: “inactive”; for `CN(C)S(=O)(=O)c1cccc(-c2nn(-c3ccccc3)cc2/C=C2\SC(=S)N(CC(=O)O)C2=O)c1`: “inactive”; for `Cc1noc(C)c1C(=O)OCC(=O)N1CCN(S(=O)(=O)c2ccc3ccccc3c2)CC1`: “inactive”.
For `CC(C)NC(=O)CCCn1c(=S)[nH]c2cc3c(cc2c1=O)OCO3`, the Potency entry is “inactive”.
Regarding `Cc1cc(C(=O)N/N=C/c2ccccc2[N+](=O)[O-])c(C)o1`, the Potency entry is “inactive”.
Take `Cn1c(=O)c2c(nc(SCCNS(=O)(=O)c3ccccc3)n2C)n(C)c1=O`: the Potency entry was “inactive”.
For `N#Cc1ccc(OCc2nnc(-c3ccc([N+](=O)[O-])cc3)o2)cc1`, the Potency result was “inactive”.
For the molecule `O=c1ccc2cc(S(=O)(=O)Nc3ccccc3F)ccc2o1`, the Potency result was “inactive”.
`Cc1ccc(C)c(S(=O)(=O)Nc2cccc(-n3cnnn3)c2)c1`: the Potency result is “inactive”.
Consider `COc1ccccc1C(=O)N/C(=C/c1ccco1)C(=O)Nc1ccc(C(=O)O)cc1`, for which the Potency entry is “inactive”.
Under `CCC(C)(C)NC(=O)C1c2ccccc2Oc2ccccc21` stands “inactive”; under `COc1cccc(Nc2ncccc2C(=O)O)c1`, “inactive”; under `Cc1ccnc(Nc2nc3ccccc3s2)n1`, “inactive”.
In the case of `O=S(=O)(c1ccc(Br)cc1)c1nc(-c2ccccc2)oc1NCc1cccnc1`, the Potency result was “inactive”.
With `c1cc(-n2cnnn2)ccc1NC1=NCCC1`, the Potency entry was “inactive”.
For `O=C(CSc1nnc(-c2ccc([N+](=O)[O-])cc2)o1)Nc1ccccn1`, the Potency entry was “inactive”.
Take `Nc1nnc(SCC(=O)NC2CCCc3ccccc32)s1` (configuration not stated): the Potency entry was “inactive”.
As to `CCCc1nc2ccccc2c(=O)n1/N=C/c1ccc(O)c(O)c1`, the Potency result was “inactive”.
